ssDAF12 agonist: S. stercoralis DAF-12 nuclear receptor activators, primary screen, cell-based, luminescence, HEK293, GRIP1 co-expression, lit1-tk-luc. Nuclear hormone receptor DAF-12 (Strongyloides stercoralis). HEK293 ssDAF-12/GRIP1 lit1-tk-luc reporter; % of 3 µM dafachronic acid response. activation, % at 6.8 µM. actives 1% (n = 370,000);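 active = activation above the mean over all tested compounds plus 3 SD, cut at about 0.9% in these data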
hgDAF-12 ag: H. glycines DAF-12 receptor agonists, primary screen, cell-based, luminescence, HEK293, GAL4 fusion, UAS-luciferase; AID 687014, 2013; HEK293 GAL4-hgDAF12 UAS-luciferase reporter, agonist luminescence; normalized to butyrate control; activation, % at 6.8 µM; actives 1.8% (n = 370,000); Nuclear hormone receptor DAF-12 (Heterodera glycines), GAL4 fusion;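 active = activation above a cutoff set at the mean of all screened compounds plus 3 SD, cut at about 10% in these data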
DAX1 inh-1: DAX1 (NR0B1) inhibitors, primary screen, cell-based, HEK293, Gal4-DAX1, luciferase luminescence; Nuclear receptor subfamily 0 group B member 1 (Homo sapiens), P51843; HEK293 Gal4-DAX1 luciferase reporter; inhibition, % at 6.75 µM; actives 0.99% (n = 340,000); AID 504766, 2011;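 active = inhibition above the mean over all tested compounds plus 3 SD, cut at about 4.2% in these data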;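 note: inhibition shows as a rise in luminescence from relieved DAX1 repression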
Target sequence (P51843 207-470 limits assumed): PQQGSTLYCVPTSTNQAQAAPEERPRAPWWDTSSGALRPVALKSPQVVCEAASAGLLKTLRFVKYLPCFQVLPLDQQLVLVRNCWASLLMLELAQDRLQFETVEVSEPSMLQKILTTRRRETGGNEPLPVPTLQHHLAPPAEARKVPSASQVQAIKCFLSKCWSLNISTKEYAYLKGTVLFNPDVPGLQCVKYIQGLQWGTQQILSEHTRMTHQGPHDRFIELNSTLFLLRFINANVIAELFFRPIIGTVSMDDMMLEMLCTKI
DAX1 inh-2: DAX1 (NR0B1) inhibitors on StAR promoter, primary screen, cell-based, luminescence, SF-1 (NR5A1), full-length DAX-1 | inhibition, % at 6.8 µM | actives 1.1% (n = 370,000) | HEK293T StAR-luciferase reporter, SF-1/DAX-1 repression relief | AID 652010, 2013;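 active = inhibition above the mean over all tested compounds plus 3 SD, cut at about 3.6% in these data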;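 note: higher inhibition means more luminescence from relief of DAX-1 repression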
hcDAF12 agonist: H. contortus DAF-12 nuclear receptor activators, primary screen, cell-based, luminescence, HEK293, lit1-tk-luc reporter. AID 652067, 2013. actives 1.4% (n = 370,000). HEK293 hcDAF-12 lit1-tk-luc reporter; 0% DMSO, 100% Δ7-dafachronic acid. activation, % at 6.8 µM;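 active = activation above the mean of all tested compounds plus 3 SD, cut at about 5.5% in these data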
Of the large screens only hits and unclear results are named; the others gave an inactive call. Only some compounds are listed: those with a hit (about 4.1% of all), similar ones and a draw of the others.

CC(C)C[C@H]1COc2cc(F)ccc2S(=O)(=O)N1C	none (no result: DAX1 inh-1)
O=C1CC(=O)C(n2cncn2)C(c2ccc(Cl)cc2)C1 (stereo not given)	DAX1 inh-1 5.8
COc1ccc(C(=O)c2[nH]c(N)c(C(=O)NCCc3c[nH]c4ccccc34)c2-c2ccccc2C(F)(F)F)cc1	none (no result: DAX1 inh-1)
O=C(O)c1cccc(COc2ccc(CO)cc2Cl)c1	DAX1 inh-2 3.6
O=C(COc1ccc(Cl)cc1Cl)c1ccc[nH]1	DAX1 inh-1 8.0
COc1ccc(C(=O)NN=C2CCCC2)cc1OC	none
CCOc1cc(/C=C2/SC(=S)N(Cc3ccccc3)C2=O)ccc1O	hcDAF12 agonist 6.4
CSCC[C@@H](C(=O)O)N1Cc2ccccc2C1=O	hcDAF12 agonist 6.0
O=C1N(c2ccccc2)CCN1c1ccccc1	hgDAF-12 ag 11
O=C(CSc1nnc(-c2ccncc2)n1-c1ccc(Cl)cc1)c1ccc(Cl)c(Cl)c1	none (no result: DAX1 inh-1)
Cc1ccc(C(=O)Nc2ccc(N3CCN(C)CC3)cc2)cc1C	DAX1 inh-1 4.7
Cc1nc2ccccn2c1C(O)(c1ccccc1)c1ccccc1	none (no result: DAX1 inh-1, DAX1 inh-2)
CCn1c(SCC(=O)NCCc2ccc(OC)c(OC)c2)nc2c([nH]c3ccccc32)c1=O	none
COc1ccc(C(=O)CSc2nnc(-c3ccccn3)n2-c2ccccc2)cc1	none (no result: DAX1 inh-1)
O=C(N/N=C/c1ccoc1)c1ccccc1O	DAX1 inh-2 3.7
Cc1ccc(OCC(=O)N/N=C/c2c[nH]c3ccccc23)c([N+](=O)[O-])c1	hcDAF12 agonist 6.2
O=C(CNC1CCCCC1)Nc1cccc([N+](=O)[O-])c1	none
C=C1[C@@H](C)CN[C@@H]1CCO	none (no result: DAX1 inh-1)
COc1ccc(-c2cc(C(=O)O)c3ccccc3n2)c(OC)c1	none
O=Nc1c(-c2ccccc2)cc2ccccn12	DAX1 inh-1 6.6
COc1ccc(C(=O)Nc2cnc3ccccn3c2=O)cc1	hgDAF-12 ag 12
CC[C@@]1(c2ccc(C)cc2)C(=O)N(C(=O)OC)N1C(=O)OC	none (no result: DAX1 inh-1)
O=C1C(NC(=O)C(F)(F)Br)CCCCN1Cc1cccc(C(F)(F)F)c1 (stereo not given)	none (no result: DAX1 inh-1)
COC(=O)C(NC(C)=O)(Nc1ccc(C)cn1)C(F)(F)F (stereo not given)	DAX1 inh-1 4.2
Cc1cc(C)c2c(N)c(C(=O)N/N=C/c3cccnc3)sc2n1	none (no result: DAX1 inh-1)
COC(=O)[C@@H](N[C@H](/C=C/c1ccccc1)[C@@H](O)Cc1ccccc1)C(C)C	none (no result: DAX1 inh-1)
Cn1c(=O)c2nc(-c3ccccc3)c(-c3ccccc3)nc2n(C)c1=O	DAX1 inh-1 4.5
C[C@H](O)[C@@H]1CN2CCc3c([nH]c4c(-c5ccccc5)cccc34)[C@@H]2C[C@@H]1N(C)CC1CCCCC1	none (no result: DAX1 inh-1)
CCOC(=O)[C@]12CCCC3=C1N(CCC3)C(=O)[C@@H](CC(=O)NCc1ccccc1)C2	none (no result: DAX1 inh-1)
N#Cc1ccccc1N1CCN(C(=O)C2CCN(c3ncnc4c3sc3cccc(F)c34)CC2)CC1	none (no result: DAX1 inh-1)
O=C(Nc1ccccc1)Nc1ccccc1	hgDAF-12 ag 12
CCc1nnn2c1Cn1c3ccccc3c(=O)n1[C@@H](C(C)C)C2	none (no result: DAX1 inh-1)
Cc1nn(C)c(C(=O)N/N=C/c2ccc(Br)cc2)c1Cl	none
O=C(N/N=C/c1cn(-c2ccccc2)nc1-c1ccc2c(c1)OCCO2)c1ccncc1	hgDAF-12 ag 10
COc1cccc(NC(=O)c2csc3c2CCCC3)c1	hgDAF-12 ag 11
CCCc1cc2c(=O)c(-c3ccc4c(c3)OCCO4)coc2cc1OC(=O)c1ccco1	none
S=C(N/N=C/c1cccs1)NC1CC2CCC1C2 (stereo not given)	hgDAF-12 ag 11.0 (no result: DAX1 inh-1)
O=C(c1ccc([N+](=O)[O-])cc1)N1CCSC1c1ccccc1Cl (stereo not given)	none
O=C(Nc1cc(-c2ccccc2)[nH]n1)c1ccccc1F	hgDAF-12 ag 12.3 (no result: DAX1 inh-1)
